Results published in PubChem BioAssay.
Activity calls are given as the source filed them. No rule for the calls is given here.

Molecular target: Pantothenate synthetase (Mycobacterium tuberculosis (strain ATCC 25618 / H37Rv)) (UniProt P9WIL5)
Assay: Coupled enzyme confirmation of inhibitors against recombinant Mtb PanC (AID 375);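 also: 0% = full reaction with vehicle and 100% = no enzyme background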
Conditions: coupled enzyme assay; at 10 µM, stronger effect = higher value

Sequence of Pantothenate synthetase (Mycobacterium tuberculosis (strain ATCC 25618 / H37Rv)) (P9WIL5 whole entry, looked up): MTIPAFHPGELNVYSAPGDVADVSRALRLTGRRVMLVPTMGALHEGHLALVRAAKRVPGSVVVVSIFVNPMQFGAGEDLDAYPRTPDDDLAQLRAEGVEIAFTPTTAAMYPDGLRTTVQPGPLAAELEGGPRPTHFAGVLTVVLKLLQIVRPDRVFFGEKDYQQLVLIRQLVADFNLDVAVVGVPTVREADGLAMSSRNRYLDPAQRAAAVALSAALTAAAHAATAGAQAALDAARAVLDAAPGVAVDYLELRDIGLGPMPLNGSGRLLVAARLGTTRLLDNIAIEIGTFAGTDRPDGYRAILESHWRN

Row | SMILES | inhibition
1 | COc1ccc(CCNC(=O)c2ccncc2)cc1OC | 4% (inactive)
2 | Cc1cc(Br)ccc1NC(=O)CNC(=O)CSc1n[nH]c(N)n1 | 6% (inactive)
3 | N#CCCN1CCN(S(=O)(=O)c2ccc(S(=O)(=O)NC3CCCC3)cc2)CC1 | 0% (inactive)
4 | Brc1ccc2[nH]c3nc(SCCN4CCOCC4)nnc3c2c1 | 0% (inactive)
5 | COCCn1nnnc1C(c1cccs1)N1CCN(c2cc(C)ccc2C)CC1 (stereo unspecified) | 0% (inactive)
6 | Cc1ccc(C(=O)NC(Cc2c[nH]c3ccccc23)C(=O)O)o1 (stereo unspecified) | 0% (inactive)
7 | Cc1cccc(NC(=O)Cn2c(=O)n(C)c3ccccc32)c1 | 0% (inactive)
8 | CC(=O)Nc1sc2c(c1C#N)CCCCC2 | 7% (inactive)
9 | CC1CN(C(=O)CSc2nnc(-c3ccncc3)n2-c2ccccc2)CC(C)O1 (stereo unspecified) | 1% (inactive)
10 | O=c1n(CCCN2CCN(c3cccc(Cl)c3)CC2)nc2ccccn12 | 0% (inactive)
11 | CC(=O)OCC(=O)[C@@]1(O)CC[C@H]2[C@@H]3CCC4=CC(=O)C=C[C@]4(C)[C@H]3[C@@H](O)C[C@@]21C | 0% (inactive)
12 | Cc1csc(NC(=O)C2CCCO2)n1 (stereo unspecified) | 0% (inactive)
13 | Cc1cccc(-n2ccnc2SCC(=O)Nc2cc(C)on2)c1 | 1% (inactive)
14 | Cc1cccc(OCC(=O)N2CCC(N3CCCCCC3)CC2)c1 | 0% (inactive)
15 | O=C(NCc1ccco1)c1c2c(nc3ccccc13)CCC2 | 0% (inactive)
16 | O=C(Nc1ccc(Br)cc1F)c1sccc1-n1cccc1 | 4% (inactive)
